Hits are enriched below; roughly 21% of the tested compounds scored in any of these assays.
Shiga toxin inh – blocks Shiga toxin action in Vero cells; AID 2315; 290,000 tested, 9.2% active; inhibition, % at 38.7 µM; Vero cells, Shiga toxin protein synthesis inhibition reporter; in the data active = inhibition mostly above about 28%, no sharp cut-off; inactive = mostly below about 43%; also: 0% is about no effect
CHX counter – affects cycloheximide protein synthesis inhibition readout, counter-screen | max response, % | cell reporter, cycloheximide protein synthesis inhibition counterscreen | 300,000 tested, 12% active; in the data active = max response mostly above about 13%, no sharp cut-off; inactive = mostly below about 14%; also: read at 38.3 µM for the half of the compounds with a filed dose; 0% is about no effect
Pf growth 48h – inhibits P. falciparum growth in the first generation, 48 h | 310,000 tested, 5.9% active | P. falciparum luciferase growth in erythrocytes, 48 h | Potency, µM (series often up to 28.7 µM), for inactives: at the top dose activity change, negative = inhibition, hits mostly inhibitors | AID 504832; also: potency is read from the fitted curve at half-maximal effect; % is scaled to controls: 0 for no effect and ±100 for the full control effect
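A one-generation exposure of luciferase-tagged malaria parasites in RPMI 1640/Albumax erythrocyte culture, 37 C and 5% CO2. Inhibition is inferred from decreased luminescence after adding detection reagent.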
Pf growth 96h – P. falciparum growth inhibition at 96 hour, primary screen for plastid delayed-death inhibitors | P. falciparum luciferase reporter growth, 96 h | Potency, µM (top dose mostly 28.7 µM), without a hit: at the highest dose activity change, negative = inhibition, most hits filed as inhibitors | 320,000 tested, 6.9% active; also: potency is read from the fitted curve at half-maximal effect; % is scaled to controls: 0 for no effect and ±100 for the full control effect
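Infected RBCs, 2% Hct / 0.05% parasitemia final; luciferase-reporter P. falciparum; cpd 96 h, 37 C, 5% CO2; luciferase detection reagent; luminescence.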
An asterisk follows results filed as active; ? = inconclusive; . = no result given. Unless noted, calls follow the shape of the dose curve; as a rule, active = well fitted inhibition curve with a large enough effect; inconclusive = small, poorly fitted or top-dose-only effect, or another doubt; inactive = no such curve, though single readings can be large or run the other way.

SMILES | Shiga toxin inh | CHX counter | Pf growth 48h | Pf growth 96h
CC(C)C[C@H](NC(=O)NCc1ccccc1Cl)C(=O)O | 23.9 | -3.6 | 6.9% | 0.928µM*
CCS(=O)(=O)N(CC(=O)Nc1cccc2ccccc12)c1ccc(OC)cc1 | . | . | -11.5% | -7.7%
CCOC(=O)C1CCN(S(=O)(=O)c2ccc(OC)c(Cl)c2)CC1 | -6.0 | 0.5 | -0.7% | ?
Clc1ccc(-c2c(C3=NCCCN3)nnn2-c2ccc(Cl)cc2)cc1 | -13.1 | -4.1 | ? | ?
C[C@@H]1C[C@H]2[C@@H]3CCC4=CC(=O)C=C[C@]4(C)[C@@]3(F)[C@@H](O)C[C@]2(C)[C@@]1(O)C(=O)COP(=O)(O)O | 30.7 | 4.6 | 33.7% | 39.4%
NC(=O)c1ccc(NC(=O)CS(=O)(=O)c2cn(CC(=O)N3CCCCC3)c3ccccc23)cc1 | 3.2 | 1.9 | -15.3% | ?
COC(=O)CCNC(=O)c1nn(Cc2ccccc2)c(=O)c2ccccc12 | 18.7 | 2.2 | -5.2% | -14.2%
Ic1ccccc1CN[C@@H]1C2CCN(CC2)[C@@H]1C(c1ccccc1)c1ccccc1 | . | . | 2.62µM* | 2.94µM*
CCOC(=O)CC1(NC(=O)C2CCC(=O)N(CCc3ccccc3)C2)CCCCC1 (stereo not drawn) | 30.3* | 19.6* | -4.3% | ?
Cc1ccccc1N1CCN(c2ncnc3scc(-c4cccs4)c23)CC1 | 14.2 | -1.4 | ? | -43.4%
CN(C(=O)c1ccc2c(c1)OCO2)C1CCCCC1 | 35.7* | 42.2* | 77.3% | 107.8%
CCOc1ccc(N(CC(=O)N2CCc3ccccc32)S(=O)(=O)c2c(C)noc2C)cc1 | -2.8 | -2.4 | . | 5.3%
CSc1ccccc1C(=O)C1CCCN(Cc2cnn(-c3ccccc3)c2)C1 (stereo not drawn) | -4.8 | 0.9 | ? | 135.4%
Cc1cc(Cl)c(S(=O)(=O)N2CCN(c3ccccn3)CC2)cc1OCC(=O)NC1CCCCC1 | -7.0 | -1.6 | 0.233µM* | ?
O=C(CC12CCC(CC1)C2)NCc1ccc2c(c1)OCO2 | 43.9* | 25.6* | 60.0% | ?
O=C(Nc1nc2c(F)cccc2s1)c1ccco1 | 28.3* | 31.1* | 215.2% | 28.4%
Nc1nc2ccccc2n1/N=C/c1ccc(Br)cc1 | 92.9* | 42.6* | -77.2% | 10.4µM*
COc1ccccc1NC(=O)C(=O)N/N=C(\C)CC(=O)Nc1ccccn1 | 23.3 | 11.2 | 10.4% | 39.2%
Cc1oc2ccc(OCc3ccc(Cl)cc3)cc2c1C(=O)O | 86.6* | 26.7* | 23.3% | 14.0%
CS(=O)(=O)N1CCc2cc(-c3csc(NC(=O)Cc4ccccc4)n3)ccc21 | 27.5 | 6.9 | -4.3% | -4.9%
O=C(/C=C\c1cccs1)N1CCN(Cc2ccc3c(c2)OCO3)CC1 | 5.0 | 7.1 | -19.0% | 56.3%
COc1ccc(N=c2scc(-c3ccc(S(=O)(=O)N4CCOCC4)cc3)n2CCCO)cc1 | -2.7 | 2.2 | 11.7µM* | -16.5%
CCOc1cc(C2NN=C(c3ccc(C)cc3)S2)ccc1O (stereo not drawn) | 94.1* | 30.0* | 108.9% | 55.7%
C=CCc1ccc(OCCn2cccc2C=O)c(OC)c1 | 116.3* | 49.1* | 102.6% | 96.3%
O=C(c1ccco1)N1CCC(c2nc3c(nnn3Cc3c(Cl)cccc3Cl)c(=O)[nH]2)CC1 | 3.7 | -4.7 | ? | 0.8%
SMILES | Shiga toxin inh | CHX counter | Pf growth 48h | Pf growth 96h
C/C(=N\NC(=O)CCn1nnc2ccccc21)c1ccco1 | 35.0 | 19.5* | 56.3% | 83.2%
COc1cc(OC)cc(C(=O)NC2=NCCS2)c1 | 28.8 | 24.7 | . | 22.3%
CCCCn1c(=N)n(CC(O)COc2cccc(C)c2)c2ccccc21 (stereo not drawn) | -14.1 | -6.8 | 7.38µM* | ?
COc1ccc(Cl)cc1NC(=O)CCNS(=O)(=O)c1cccc2nonc12 | -6.2 | -1.3 | 26.8% | 10.4µM*
COc1ccc(/C=C2\CCc3ccccc3C2=O)cc1Cn1cccn1 | 68.6* | 40.6* | . | 0.0%
O=C(Nc1cccnc1)c1sc2cccc(F)c2c1Cl | 47.4* | 38.2* | 35.4% | ?
Cc1ccc2cc3cc(C(=O)NCCC(C)C)oc3nc2c1 | -16.9 | -2.4 | 10.4µM* | ?
CCc1noc(C)c1C(=O)Nc1ccc(F)c(F)c1F | . | . | 21.2% | 20.7%
COc1ccc(Cc2nnc(NC(=O)c3cccs3)s2)cc1 | 21.3 | -0.2 | 34.5% | .
CC(=O)OCC(CCn1cnc2cnc(N)nc21)COC(C)=O | 10.2 | 9.3 | -0.2% | 4.5%
CC(=O)Nc1cccc(NC(=O)CCc2ccccc2)c1 | 138.5* | 24.0 | 39.9% | .
CC(=O)N1CCN(Cc2nc3cc(NC(=O)c4ccc(F)cc4)ccc3n2C)CC1 | 29.3 | 8.1 | 0.5% | -5.3%
Cc1ccsc1CNC12CC3CC(CC(C3)C1)C2 | -5.0 | -2.3 | -15.6% | 0.828µM*

Screening data deposited in PubChem by National Center for Advancing Translational Sciences (NCATS).
